# Screening data as filed in PubChem BioAssay.
# ASM inhibitor: human S-ASM enzyme inhibition; placental ASM, HMU-PC fluorogenic substrate, 60 min; actives 0.006% (n = 340,000); AID 504937; P17405; Potency, µM (doses to about 57.5 µM), inactives show at the top dose activity change, negative = inhibition, actives largely listed as inhibitors; note: potency is the fitted concentration of half-maximal effect
# Target sequence (P17405 47-631 limits assumed): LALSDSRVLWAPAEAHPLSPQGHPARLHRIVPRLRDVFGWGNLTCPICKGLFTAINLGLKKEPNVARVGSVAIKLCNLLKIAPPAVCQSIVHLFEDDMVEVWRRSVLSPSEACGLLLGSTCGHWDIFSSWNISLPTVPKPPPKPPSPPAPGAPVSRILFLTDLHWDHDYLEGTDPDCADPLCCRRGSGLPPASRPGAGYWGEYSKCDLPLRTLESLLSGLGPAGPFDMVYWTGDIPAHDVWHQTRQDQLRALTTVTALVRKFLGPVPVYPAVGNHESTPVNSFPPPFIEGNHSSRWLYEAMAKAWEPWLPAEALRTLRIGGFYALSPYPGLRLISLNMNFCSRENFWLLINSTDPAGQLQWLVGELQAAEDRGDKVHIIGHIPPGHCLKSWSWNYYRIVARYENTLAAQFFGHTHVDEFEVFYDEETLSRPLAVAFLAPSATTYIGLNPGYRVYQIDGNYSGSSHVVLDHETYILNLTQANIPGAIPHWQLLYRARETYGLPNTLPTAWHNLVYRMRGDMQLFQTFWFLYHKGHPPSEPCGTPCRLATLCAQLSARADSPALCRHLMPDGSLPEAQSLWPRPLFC
#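 HMU-PC0 cleavage (9 uM final) by human placental ASM, 60 min at 37 °C following 10 min compound exposure at RT; stopped at pH 10, fluorescence Ex 386/Em 447 nm.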
# SW480 rereplic: DNA re-replication induction in SW480 cells; Potency, µM (highest dose often 46.1 µM), without a hit: at the top dose re-replication activation, hits mostly activators; SW480 DNA re-replication, Hoechst DNA content imaging, 48 h; actives 1.8% (n = 340,000); note: potency is the fitted concentration of half-maximal effect; % of control where 0% means no effect; nearly all actives have a fitted effect of over 55% in size
#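 Quantitative HTS format with DMSO vehicle controls; 48 hr drug incubation at 37 C, then 40 min Hoechst staining and scanning imager measurement at 405 nm excitation.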
# KB-3-1 tox: KB-3-1 parental cell cytotoxicity; Potency, µM (titrated, usually from 46.1 µM), most hits filed as cytotoxic; KB-3-1 viability, CellTiter-Glo ATP luminescence, 72 h; AID 1347075; actives 1.4% (n = 400,000); note: potency is the fitted concentration of half-maximal effect; % is set by controls: 0 for no effect and ±100 for the full control effect; nearly all actives have a fitted effect of over 60% in size
#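 Using CellTiter-Glo luminescence, growth of non-resistant KB-3-1 adenocarcinoma cells is assessed 72 h after pin-tool compound addition at 37 °C. Normalized responses across the concentration series yield fitted curves.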
# MCF10A rerep: induces DNA re-replication in MCF 10a normal breast cells. AID 624296. Potency, µM (highest dose often 46.1 µM), inactives show top-dose activity, positive = re-replication, actives largely listed as activators. actives 2.9% (n = 350,000). MCF 10A DNA re-replication, Hoechst nuclear intensity, 48 h; note: potency is the fitted concentration of half-maximal effect; % of control where 0% means no effect; nearly all actives have a fitted effect of over 50% in size
# KB-V1 MDR tox: KB-V1 MDR subline cytotoxicity; KB-V1 MDR cells viability, CellTiter-Glo, 72 h; Potency, µM (top dose mostly 46.1 µM), actives largely listed as cytotoxic; actives 3.4% (n = 400,000); AID 1347076; note: potency is the fitted concentration of half-maximal effect; % is set by controls: 0 for no effect and ±100 for the full control effect; nearly all actives have a fitted effect of over 60% in size
#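 Cytotoxicity toward P-gp-expressing KB-V1 cells was determined as loss of CellTiter-Glo luminescence after 72 h at 37 degrees C. Compounds were tested in quantitative HTS format across a concentration range, with curves fitted to normalized data.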
# Giardia kill: Giardia lamblia killing; Giardia lamblia trophozoite viability; actives 0.15% (n = 340,000); activity change, % at 7.66 µM, hits read low; in the data active = activity change below about -80%; inconclusive = between about -30% and that limit;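 note: parasites exposed to compound for two days anaerobically before the ATP read; % is set by controls: 0 for no effect and ±100 for the full control effect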
#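 Luminescent ATP signal served as the viability read-out, measured 15-30 min after adding ATP detection reagent to trophozoites that had been incubated with compounds for 48 hrs at 37 deg C anaerobically at 100 cells/well.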
# Active calls of the source: *; i = inactive; ? = inconclusive; . = no result given; [ ] = remark or other dose. Most compounds without a hit are left out; they make up all but 6.9% or so of the library. Unless noted, calls come from the whole dose curve; as a rule, active = well fitted curve in the direction sought with a large enough effect; inconclusive = small, poorly fitted or top-dose-only effect, or another doubt; inactive = no such curve, though single readings can be large; an effect the other way counts as inactive or inconclusive.
SMILES,ASM inhibitor,SW480 rereplic,KB-3-1 tox,MCF10A rerep,KB-V1 MDR tox,Giardia kill
COc1ccc2nc(NCc3ccccc3)[nH]c2c1,-0.8%,14.6µM*,9.2µM*,18.4µM*,?,-1.2
CCOC(=O)c1cc([N+](=O)[O-])sc1NC(=O)c1ccc(S(=O)(=O)N2CC3(C)CC2CC(C)(C)C3)cc1 (configuration not stated),-0.1%,?,4.61µM*,?,?,?
COc1ccc(-c2cccc(NS(=O)(=O)c3cc(C)ccc3OC)c2)nn1,.,.,i,.,?,.
CCN(CC)C1Oc2cc3c(cc2C(c2cc(OC)c(OC)c(OC)c2)C1C)OCO3 (configuration not stated),1.1%,?,1.16µM*,1.46µM*,?,?
Oc1ccc(C[C@H]2CNC(=S)N2CC2CCCN2C[C@H](Cc2ccc(O)cc2)N2C[C@H](Cc3ccc(O)cc3)N(CC3CCCCC3)C2=S)cc1 (some centres not stated),?,?,?,11.6µM*,i,3.2
CCCc1nn2c(C)c(-c3ccccc3)nc2s1,.,.,i,.,i,.
COc1ccccc1CNc1nc2cc(-c3ccsc3)sc2c(=O)n1C,.,.,?,.,20.6µM*,.
COc1cc(C(=O)N2c3ccccc3CC2C)cc(OC)c1OC (configuration not stated),-0.7%,5.2%,?,-1.1%,18.4µM*,6.3
O=C(COC(=O)c1ccc(F)c(S(=O)(=O)N2CCCCC2)c1)NCc1ccc(F)cc1,-3.6%,-3.8%,i,29.7%,?,11.9
O=S(=O)(N(Cc1ccccc1)[C@H](CO)Cc1ccccc1)N(Cc1ccccc1)[C@H](CO)Cc1ccccc1,9.4%,-0.6%,i,23.1µM*,i,1.7
Cc1oncc1-c1csc(-c2ccccc2)n1,-6.2%,-1.5%,i,-2.3%,?,-11.6
O=C(Nc1ccc(F)cc1)Nc1nnc(Cc2ccccc2F)s1,0.2%,0.6%,i,2.0%,18.4µM*,25.3
CCn1c2ccccc2c2cc(NC(=O)CSc3nnc(-c4ccccc4)o3)ccc21,-9.8%,0.651µM*,i,?,?,-15.7
CCn1nc(C(=O)Nc2cccc(S(=O)(=O)N3CCCC3)c2)c2ccccc2c1=O,-3.9%,-12.8%,i,4.3%,?,13.0
COC(=O)c1cc(C(=O)N2CCN(c3ncccn3)CC2)cc([N+](=O)[O-])c1,5.4%,-5.5%,i,59.9%,?,35.1
CCc1ccc(NC(=O)c2cc3c(=O)n(Cc4cccs4)ccc3nc2C)cc1,.,.,?,.,i,.
CCN(CC)S(=O)(=O)c1ccc2c(c1)nc(CCC(=O)Nc1ccc3c(c1)OCO3)n2CC,-1.1%,-5.0%,i,2.3%,14.6µM*,2.8
COc1ccccc1CNc1nc(NCc2ccccc2F)c2sccc2n1,.,.,?,.,18.4µM*,.
COc1ccc(Nc2nc(N3CCCCC3)c3ccccc3n2)cc1,-5.3%,6.9%,?,19.1%,20.6µM*,-6.1
CCCCCCC(=O)N/N=C/c1ccc(Br)cc1,-4.4%,?,i,?,i,-23.3
COc1cccc(-c2noc(CCCC(=O)NC3CCCC3)n2)c1,-1.4%,20.6µM*,i,-1.4%,i,4.5
CC(CCC(C)[n+]1cccc(Br)c1)[n+]1cccc(Br)c1 (configuration not stated),.,.,?,.,i,.
CC(NCC(=O)NCCc1ccc(S(N)(=O)=O)cc1)c1ccc(F)cc1 (configuration not stated),2.5%,25.9µM*,i,-5.4%,i,-7.9
CCN(CC)S(=O)(=O)c1ccc2c(c1)nc(CCC(=O)Nc1ccc3c(c1)OCO3)n2C,-1.1%,0.5%,i,-8.6%,i,0.3
CC(C)CC(=O)Nc1ncc([N+](=O)[O-])s1,-2.1%,0.6%,i,7.6%,i,-93.0*
SMILES,ASM inhibitor,SW480 rereplic,KB-3-1 tox,MCF10A rerep,KB-V1 MDR tox,Giardia kill
COc1cccc(N2CCN(CC(=O)Nc3nc4c(s3)CC(C)CC4)CC2)c1 (configuration not stated),-3.6%,-0.9%,i,-1.6%,18.4µM*,4.3
Cc1ccc(CNc2nc3cc(-c4ccccc4)sc3c(=O)n2C)c(C)c1,.,.,i,.,?,.
CCOc1ccc2c(c1)c(=O)c(C(=O)c1ccc(CC)cc1)cn2CC(=O)Nc1ccccc1OC,.,.,i,.,i,.
C=C1CCN(C(Cc2ccccc2)C(=O)NCc2ccc(Cl)cc2)S(=O)(=O)c2ccccc21 (configuration not stated),.,.,.,.,.,-10.2
O=c1c2ccccc2oc2cc(NCCCN3CCOCC3)ccc12,i,?,i,16.4µM*,i,0.6
COc1ccc(N(CC(=O)NC2CCCCCC2)S(=O)(=O)c2c(C)nn(C)c2C)cc1,1.5%,9.2%,?,6.1%,8.2µM*,22.4
Cn1c(Sc2ccc(C(F)(F)F)cc2[N+](=O)[O-])nnc1-c1ccccc1,0.1%,4.5%,i,13.1%,20.6µM*,8.7
Cc1noc(C)c1COc1ccccc1C(=O)N1CCN(S(=O)(=O)c2ccccc2C#N)CC1,0.4%,-4.8%,i,3.9%,14.6µM*,1.5
COc1ccccc1Nc1nc(N)nc(-c2oc3ccccc3c2C)n1,28.9%,7.31µM*,i,?,i,10.6
CCOC(=O)c1ccc(NC(=O)Nc2ccc3snnc3c2)cc1,.,.,i,.,i,.
COc1ccc2nc(NCCO)[nH]c2c1,0.9%,2.2%,i,-17.5%,i,-4.8
OCC(CO)(CO)N=Cc1c(O)ccc2ccccc12,5.1%,-0.3%,i,8.2µM*,?,1.4
Cc1cccc(S(=O)(=O)Nc2cccc(-c3cn4ccsc4n3)c2)c1,-15.7%,-5.3%,i,4.3%,i,-26.6
COC(=O)c1ccc(C(=O)NC(=S)Nc2nc3c(s2)CC(C)CC3)cc1 (configuration not stated),1.6%,2.9%,16.4µM*,-5.9%,?,3.8
CC(=O)CSc1nc2ccc(Nc3nc(N4CCOCC4)nc(N4CCOCC4)n3)cc2s1,-21.4%,?,?,10.2%,?,-13.1
Cc1[nH][nH]c(=O)c1C(c1c(C)[nH][nH]c1=O)c1cn(Cc2cccc3ccccc23)c2ccccc12,-23.7%,?,?,?,20.6µM*,-11.0
CC1Cc2cc(S(=O)(=O)NCCc3ccccc3)ccc2N1C(=O)C1CCC1 (configuration not stated),.,.,?,.,i,.
Cc1cccc(NC(=O)CCN2CCN(C)CC2)c1,2.5%,-2.6%,i,9.3%,i,-20.9
